Assay results taken from the supplement of paper PMC10338343.
± gives the standard deviation.

test system: MILI (PIWIL2) piRISC loaded with piRNA #1 (26 nt); test: pre-steady-state target cleavage rate (min^-1); guide: piRNA #1 5'p-UGAGGUAGUAGGUUGUAUAGUAUCCA; MIWI and MILI are mouse PIWI proteins and EfPiwi is from a freshwater sponge; tags in brackets are library labels; higher = faster piRNA-guided slicing of the target; settings: auxiliary factor: 500 nM mouse GTSF1
Outline: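 With or without 500 nM GTSF1 partner protein, 1 nM active affinity-purified piRISC carrying one synthetic guide was mixed with 0.1 nM transcribed, DNA-blocked target RNA library in HEPES–potassium acetate buffer at 33 °C for 0–8 or 0–960 min. Uncleaved targets were sequenced and normalised to depth and to weakly complementary targets, three trials were pooled, and k3 was capped at 0.0001 min^-1. The pre-steady-state cleavage rate came from a burst-and-steady-state fit.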

First: GGAGACCUAUGAAUACAACCUACUAUCCUCA
Second: GGAGACCUAUGAUAUGUUCCUACAAGCUCA
The “pre-steady-state target cleavage rate” value of the first is higher: 0.00841 ± 0.0026 for the first, less than 0.0001 for the second.

First: GGAGACCUAUGAUUACAACCUUCUACCUCA
Second: GGAGACCUAUCUAAACAACCUACUAGCUCA
The “pre-steady-state target cleavage rate” value of the first is lower: 0.00235 ± 0.0023 for the first, 0.0571 ± 0.011 for the second.

First: GGAGACCUAUCUAUACAUCCUACUUCCUCA
Second: GGAGACGAUACUUUACAACGUACUACCUCA
The “pre-steady-state target cleavage rate” value of the first is higher: 0.107 ± 0.019 for the first, 0.0294 ± 0.0045 for the second.

GGAGACCUAUGAUUACAACCUACUUACCUCA and GGAGACCUAUGUAUACAACCAACUACCUCA are within error of each other in “pre-steady-state target cleavage rate” value: 0.0057 ± 0.0019 for the first, 0.0033 ± 0.002 for the second.

Compared with GGAGACCUAUGUAUACAACCUACUACCACA, GGAGACCUAUCUAAACAACCUACUACCUGA is lower in “pre-steady-state target cleavage rate” value: 0.0991 ± 0.01 for the first, 0.0477 ± 0.013 for the second.

Compared with GGAGACCAUACAAUACAACCUUCUACCUCA, GGAGACCUAUGAUAUCAACCUACAACCUCA is lower in “pre-steady-state target cleavage rate” value: 0.012 ± 0.0035 for the first, 0.00288 ± 0.0026 for the second.

GGAGACCUAUGUAUACUACCUACUACCUGA and GGAGACCUAUGAUAUCCAACCUACUACCUCA are within error of each other in “pre-steady-state target cleavage rate” value: 0.0173 ± 0.0042 for the first, 0.0112 ± 0.0022 for the second.

Going from GGAGACCUAACUUUACAAGCUACUACCUCA to GGAGACCUAUCUGUACAACCUACUACCUCA, the “pre-steady-state target cleavage rate” value falls from 0.135 ± 0.025 to 0.0491 ± 0.0092.

Going from GGAGUGCAUACUUUACAACCUACUACCUCA to GGAGACCUAUCUAUAGAACCUACUACGUCA, the “pre-steady-state target cleavage rate” value falls from 0.166 ± 0.0083 to 0.0269 ± 0.0089.

GGAGACCUAACUAUAGAACCUACUACCACA and GGAGACCUUACUUAUCAACCUACUACCUCA are within error of each other in “pre-steady-state target cleavage rate” value: 0.0663 ± 0.019 for the first, 0.0518 ± 0.014 for the second.

Going from GGAGACCUAUGUGUACAACCUACUACCUCA to GGAGACCUAUCUAUUCAAGCUACUACCUCA, the “pre-steady-state target cleavage rate” value rises from 0.0178 ± 0.0035 to 0.196 ± 0.015.

GGAGACCUAACUAUACAGCCUACUACCUCA and GGAGUGGAUACUUUACAACCUACAACCUCA are within error of each other in “pre-steady-state target cleavage rate” value: 0.0605 ± 0.018 for the first, 0.0647 ± 0.0091 for the second.

Compared with GGAGACCUAUCUAUACAACUUACUACCUCA, GGAGACCUAUGAAUACAACCUACUUACCUCA is lower in “pre-steady-state target cleavage rate” value: 0.0156 ± 0.0023 for the first, 0.00968 ± 0.0023 for the second.

First: GGAGAGGAUACAAAACAACCUACUACCUCA
Second: GGAGACCUAUGUAUACAACCUACUUCGUCA
The “pre-steady-state target cleavage rate” value of the first is higher: 0.128 ± 0.013 for the first, 0.0106 ± 0.0032 for the second.

First: GGAGUGGAUACUAUAGUACCUACUACCUCA
Second: GGAGACCUAUGAUUCACAACCUACUACCUCA
The “pre-steady-state target cleavage rate” value of the first is higher: 0.161 ± 0.012 for the first, 0.00321 ± 0.0032 for the second.

First: GGAGACCUAUGAUUACAUCCUACAACCUCA
Second: GGAGAGGAUACUAUACUUCCUACUACCUCA
The “pre-steady-state target cleavage rate” value of the first is lower: 0.00871 ± 0.0027 for the first, 0.19 ± 0.015 for the second.

GGAGACCUAUGAUAUCAAGCUACUACCACA and GGAGACCUUACUAUACAACCUAGAUCCUCA are within error of each other in “pre-steady-state target cleavage rate” value: 0.00606 ± 0.0028 for the first, 0.00967 ± 0.0031 for the second.

First: GGAGACCUAUGAAUACAACCUACUACCUUCA
Second: GGAGACCUAACUAAACAACCUACUAGCUCA
The “pre-steady-state target cleavage rate” value of the first is lower: 0.00676 ± 0.0021 for the first, 0.0613 ± 0.018 for the second.

First: GGAGACCUAUCUUUAGAACCUACUACCUCA
Second: GGAGUGGAUAGUAUUCAACCUACUACCUCA
The “pre-steady-state target cleavage rate” value of the first is lower: 0.0437 ± 0.0095 for the first, 0.106 ± 0.011 for the second.

Going from GGAGAGGAUACUAUACAAGGAACUACCUCA to GGAGACCUAUCUAUACAACCUACUUACCUCA, the “pre-steady-state target cleavage rate” value rises from 0.00442 ± 0.002 to 0.121 ± 0.015.
